Among the data in PubChem BioAssay AID488841 (Sanford-Burnham Center for Chemical Genomics, 2010) are inhibition values, retold here.

Among all 1,400 compounds or so, about 380 (27%) were called active. The list shows a part of the results. Unmarked numbers belong to inactive results.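 The calls were made as follows: active = mean inhibition above 50% across duplicate retests at 10 µM; inactive = the rest.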

The assay can be described thus: inhibition of NALP1/ASC/caspase-1 reporter signal in yeast, confirmation, NALP1 inhibitor project, S. cerevisiae, luminescence, single concentration (AID 488841).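 Also: plate controls were DMSO in galactose medium for no effect and cells in plain SD medium for full effect.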 To be noted: S. cerevisiae NALP1/ASC/Caspase-1 reporter, beta-gal luminescence; at 10 µM; active compounds read high.
For orientation: inhibition means the change of the read-out against control, counted positive when it falls. On to `C=CCOc1ccc2ccccc2c1/C=N/O`, for which the inhibition was 52.7% (active).

Consider `CCSc1nnc(NC(=O)c2ccc(C)o2)s1`, for which the inhibition was 54.3% (active). To `COc1ccc(C(=O)C2CCCN(C(=O)Cn3nc(C)cc3C)C2)cc1F` (configuration not stated) belongs 36.5%; to `CCCCN(CC)S(=O)(=O)c1ccccc1`, -8.3%; to `COc1ccc(NC(=O)C2CCN(C(=O)c3ccc(OC)cc3)CC2)cc1`, 18.7%. In the case of `Cn1c2ccccc2c(=O)c2c(=O)n(C3CCCCCC3)c(C3CCCCC3)nc21`, the inhibition is 41%.

`Cc1ccc(CN2CCN(/N=C/c3cccs3)CC2)cc1`: the inhibition was 34.5%. For `COC(=O)c1c(NC(=O)C2CCCO2)sc2c1CCC2` (configuration not stated), the inhibition is 39.9%. The value for `OC(CNCCC1C=Nc2ccccc21)Cn1c2ccc(Cl)cc2c2cc(Cl)ccc21` (configuration not stated) was 40.7%; that for `Cc1csc(NC(=O)CCc2ccc(S(=O)(=O)N3CCOCC3)cc2)n1` was 30.4%. With `CC(C)CN=Cc1c(O)c([N+](=O)[O-])cc2oc3c(c12)CCCC3`, the inhibition was 35.5%. The value for `Cc1ccc(NC(=O)CN(C)C(=O)COc2cccc3cccnc23)cc1` was 25.3%; that for `CC1CC1C(=O)Nc1nc(-c2ccccc2)cs1` (configuration not stated) was 66.7% (active); that for `Oc1c(Cl)cc(Cl)c2c1NCCC2` was 41.9%. Regarding `O=P(CCCCCCCCCP(=O)(c1ccccc1)c1ccccc1)(c1ccccc1)c1ccccc1`, the inhibition is 39%.

On to `CCOc1ccc(N=c2oc3cc(O)ccc3cc2C(=O)NCC2CCCO2)cc1` (configuration not stated), for which the inhibition is 24.5%. Regarding `COC(=O)N/N=C(\C)c1ccc2ccccc2c1OC(F)F`, the inhibition is 55.9% (active). `Clc1ccc2c(N/N=C/c3cccc(Br)c3)ccnc2c1`: the inhibition is 42.9%. For the compound `COc1cccc(/C=N/NC(=O)CCc2c(C)n[nH]c2C)c1`, the inhibition was 25.8%. To `COc1cccc(OCc2ccc(C(=O)NCC3CCCO3)cc2)c1` (configuration not stated) belongs 36.2%. In the case of `O=C(CSC1=NS(=O)(=O)c2ccccc21)Nc1ccccc1`, the inhibition is 37%.

Regarding `Nc1nc(-c2ccco2)nn1S(=O)(=O)c1ccccc1`, the inhibition was 23.4%.

In the case of `O=C(CN1CCOCC1)Nc1ccccc1Sc1ccc(Cl)cc1`, the inhibition was 32.2%.

`CC1CCCN(CCOCCOc2ccc(Br)cc2Cl)C1` (configuration not stated): the inhibition was 42%.

Consider `COCC(=O)OCC(=O)Nc1cc(C(C)(C)C)nn1-c1ccccc1`, for which the inhibition was 25.4%. The value for `O=S(=O)(Nc1ccc(Oc2ncccn2)c(Cl)c1)c1ccc(F)cc1` was 23%; that for `Cn1nc(-c2ccc(Cl)cc2)nc2c(=O)n(C)c(=O)nc1-2` was 97.7% (active); that for `CC(C)NCCOCCOc1ccc(Cl)cc1Br` was 35.1%. To `CCNc1ccc(Br)cc(C(=O)/C=C/c2c(Cl)cccc2Cl)c1=O` belongs 39.5%; to `Cc1ccccc1OCC(=O)Nc1cccc(N(C)S(C)(=O)=O)c1`, 18.4%; to `Cc1cc(C)cc(Cn2ncc(Cl)c(Cl)c2=O)c1`, 60.6% (active). Consider `C=CCNC(=O)/C(C#N)=C/c1c(C)nn(-c2ccccc2)c1Cl`, for which the inhibition is 60.3% (active). To `CCNc1c(C(=O)O)ccc2c1C(=O)c1ccccc1C2=O` belongs 32.4%; to `Cc1ccc2nc(N(CCCN(C)C)C(=O)CCc3ccccc3)sc2c1`, 46.8%; to `CCN(CC)S(=O)(=O)c1cccc(C(=O)N[C@H](C(=O)O)C(C)C)c1`, 33.2%. The value for `CCOc1ccc(C(=O)Nc2ccc(-c3nc4ccccc4[nH]3)cc2)cc1[N+](=O)[O-]` was 26.6%; that for `CN(Cc1ccccc1)C(=O)c1ccc([N+](=O)[O-])o1` was 40.2%; that for `c1ccc2c(Nc3nc(N4CCOCC4)c4ccccc4n3)cccc2c1` was 93.2% (active).

Take `Cc1ccc(NC(=O)N2CCc3ccccc3C2)cc1`: the inhibition was 64.8% (active). The value for `Cc1cc(C)c(NC(=O)/C(=C/c2ccccc2)c2ccccc2)c(C)c1` was 31.8%; that for `Cc1ccc(F)cc1NCC(=O)Nc1ccc(Br)cc1` was 47.6%.

For `CC(=O)N1CCCc2cc(S(=O)(=O)N3CCc4ccccc4C3)ccc21`, the inhibition is 33.2%.

As for `COc1ccc(CNc2cccc(F)c2)cc1Br`, the inhibition was 62% (active). In the case of `COc1ccc2nc3oc(C(=O)Nc4ccc(OC)c(OC)c4)cc3cc2c1`, the inhibition was 23.6%. The value for `O=C(Nc1nc(-c2ccccn2)cs1)c1ccc(Cl)s1` was 24.1%. The value for `CC1(C)CCSC(/C=C/c2ccccc2)=N1` was 84% (active); that for `Cc1ccc(/C=C/C(=O)NCc2ccc3c(c2)OCO3)o1` was 36%. To `O=c1cc(-c2ccccc2)[nH]c2nc3ccccc3n12` belongs 39.5%; to `CCOc1ccc(C(=O)NC(=S)Nc2ccccc2N2CCCCC2)cc1[N+](=O)[O-]`, 43.9%; to `COc1cc(/C=N/n2cnnc2)ccc1OCc1ccc(C)cc1`, 50.9% (active). Take `CCCOc1ccc(C(=O)NC(C)C(=O)O)cc1` (configuration not stated): the inhibition is 29.1%.

With `C=CCNCCCCOc1ccc(Br)cc1C`, the inhibition is 41.7%.

As to `CCc1ccc(OCCNC(=O)OCc2ccccc2)cc1`, the inhibition was 48.8%. To `CCOC(=O)c1ccc(NC(=O)CSc2nnc(CNc3ccc(C)cc3)n2C)cc1` belongs 32.1%. To `CC(C)Cc1nnc(NC(=O)CSc2nc(N)cc(=O)[nH]2)s1` belongs 23.4%; to `O=C(O)c1ccccc1SC1CC(=O)N(c2ccccc2)C1=O` (configuration not stated), 37.8%. The value for `O=C(N1CCN(c2ccccn2)CC1)C(Cl)(Cl)Cl` was 60.1% (active); that for `CCOC(=O)c1c(-c2ccccc2)nc2ccccn12` was 99.4% (active); that for `CC(C)C(C)NC(=O)COc1ccc(S(=O)(=O)N2CCOCC2)cc1[N+](=O)[O-]` (configuration not stated) was 10.1%. For `N#Cc1ccc(-c2ccc(Cl)cc2)nc1SCC(=O)c1cccc(Cl)c1`, the inhibition is 26.4%.

Take `C#C[C@]1(O)CC[C@H]2[C@@H]3CCC4=C(CCC(=O)C4)[C@H]3CC[C@@]21C`: the inhibition was 59.2% (active). To `CCSc1nnc(-c2ccncc2)n1Cc1ccccc1` belongs 35.8%. To `CCCN(CCC)C(=O)Cn1c(=O)n(CCCCC(=O)NCc2ccco2)c(=O)c2ccccc21` belongs 29.8%; to `COc1ccc(OC)c(S(=O)(=O)Nc2ccc(O)c3ccccc23)c1`, 32.9%; to `CCCc1nc2ccc(NC(=O)c3ccco3)cc2c(=O)n1Cc1ccccc1Cl`, 27%. The value for `CC1=C(C(=O)Nc2ccc(Cl)cc2)C(c2ccncc2)C(C#N)=C(SCC(N)=O)N1` (configuration not stated) was 32.1%; that for `CCOC(=O)N1CCN(c2ccc(Cl)c(Cl)c2)CC1` was 60.3% (active). As for `COC(=O)/C=C/C(=O)Nc1cccc(C(F)(F)F)c1`, the inhibition was 56.3% (active). The value for `CC1=NNC(=O)/C1=C\c1cn(-c2ccccc2)nc1-c1cccs1` was 62.4% (active).

`CCCCCCCCCCCCCCCC[n+]1ccc(C(N)=O)cc1`: the inhibition is 81.4% (active). `C=C(C)C(=O)Nc1nnc(-c2cccs2)s1`: the inhibition was 55.5% (active).

With `Cc1ccc2occ(C(=O)c3ccco3)c(=O)c2c1`, the inhibition is 58.4% (active). With `COc1ccc2[nH]c(C)c(CCNC(=S)Nc3cc(C)cc(C)c3)c2c1`, the inhibition is 30%.

Regarding `Cc1ccc(C(=O)NCCSCc2ccccc2)cc1[N+](=O)[O-]`, the inhibition was 52.6% (active). The value for `Cc1ccc(C(=O)Nc2ccc3nc(C)sc3c2)s1` was 77% (active); that for `Oc1ccccc1C1N=C(c2ccccc2)NC(c2ccccc2)=N1` was 16.1%.

Turning to `O=[N+]([O-])c1cc(S(=O)(=O)N2CCCCCC2)ccc1F`, the inhibition is 74.7% (active). The value for `Cc1ccc(C(=O)NCc2ccco2)cc1S(=O)(=O)Nc1cccc(Cl)c1` was 25.1%.

As for `O=C(COc1cccc2ccccc12)N1CCN(c2ccccc2)CC1`, the inhibition was 48.1%. Turning to `COc1ccc(-c2cn3cccnc3n2)cc1Br`, the inhibition was 78.5% (active).

For the compound `COc1ccc(-c2nc3cnccn3c2Nc2ccc(C)cc2)cc1`, the inhibition was 38.7%.

`Cc1c(C(=O)NCC2COc3ccccc3O2)oc2ccc(S(=O)(=O)N3CC(C)CC(C)C3)cc12` (configuration not stated): the inhibition was 21.3%.

Regarding `O=C(NC1CCCC1)c1ccc(CN2CCOCC2)cc1`, the inhibition was 33.8%. To `CCOC(=O)c1cc(-c2ccccc2)n(CC(=O)Nc2ccc(OC)c(OC)c2)c1C` belongs 25.8%; to `CCCCNc1nc2ccccc2[nH]1`, 20.4%; to `COc1cc(/C=C2/CCc3ccccc3C2=O)cc(OC)c1OC`, 53% (active). In the case of `O=C(Cc1ccc([N+](=O)[O-])cc1)c1ccc(O)cc1O`, the inhibition is 39%.

On to `CN(C)C(C)(C)C#CCC(c1ccccc1)c1ccccc1`, for which the inhibition is 61.6% (active). For `CC1=C(C(=O)Nc2ccc(Cl)cc2)C(c2ccco2)NC(=O)N1` (configuration not stated), the inhibition was 23.4%. The value for `CCCCSc1nnc(CCNC(=O)OC(C)(C)C)o1` was 42.2%; that for `CCCc1[nH]nc2c1C(c1ccoc1)C(C#N)=C(N)O2` (configuration not stated) was 37.9%. The value for `CC(C)(C)C(=O)NC1CCN(S(=O)(=O)c2ccc(C(F)(F)F)cc2)CC1` was 18.1%; that for `O=S(=O)(/N=C/c1c(O)ccc2ccccc12)c1cccs1` was 29.8%.

Turning to `COc1ccc(CNc2nc(C)c([N+](=O)[O-])c(C)c2C#N)cc1`, the inhibition was 29.2%.

Regarding `O=c1oc2ccccc2nc1/C=C(O)/C=C/c1ccc(F)cc1`, the inhibition is 33.8%. To `O=C(COC(=O)C1(c2ccccc2F)CCCC1)N1CCOCC1` belongs 17.6%. The value for `O=S(=O)(CC(CN1CCCCC1)N1CCCCC1)c1ccc2ccccc2c1` (configuration not stated) was 39.3%.
